Measurements taken from PubChem BioAssay (EPA / NIEHS).
Results filed as inconclusive are left out. The source made the active and inactive calls. Rule for the calls, unless noted: active = hit-call score of the fitted dose curve at least 0.9, where 1 is the maximum; inconclusive = response in the unintended direction; inactive = score below 0.9.

Columns and labels:
[1] = TOX21_p53_BLA_p2_viability: Viability Assessment in the Tox21 HCT-116 p53 Agonism Beta-lactamase Assay, Phase 2 (AID 2283591);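 note: actives lower the ATP signal meaning cytotoxicity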
Procedure, shortened: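 HCT-116 p53-bla cells (4000/well) rested 5 h at 37C, then received compounds in DMSO (217-fold dilution) for 16 h at 37C, 5% CO2. After the CCF4 read, CellTiter-Glo was added; ATP luminescence was read after 30 min at room temperature.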

[2] = molecular target: Cellular tumor antigen p53 (Homo sapiens) (UniProt P04637); assay: TOX21_p53_BLA_p2_ratio: Tox21 HCT-116 p53 Agonism Beta-lactamase Assay, Ratio, Phase 2 (AID 2283592)
Sequence of Cellular tumor antigen p53 (Homo sapiens) (P04637 whole entry, looked up): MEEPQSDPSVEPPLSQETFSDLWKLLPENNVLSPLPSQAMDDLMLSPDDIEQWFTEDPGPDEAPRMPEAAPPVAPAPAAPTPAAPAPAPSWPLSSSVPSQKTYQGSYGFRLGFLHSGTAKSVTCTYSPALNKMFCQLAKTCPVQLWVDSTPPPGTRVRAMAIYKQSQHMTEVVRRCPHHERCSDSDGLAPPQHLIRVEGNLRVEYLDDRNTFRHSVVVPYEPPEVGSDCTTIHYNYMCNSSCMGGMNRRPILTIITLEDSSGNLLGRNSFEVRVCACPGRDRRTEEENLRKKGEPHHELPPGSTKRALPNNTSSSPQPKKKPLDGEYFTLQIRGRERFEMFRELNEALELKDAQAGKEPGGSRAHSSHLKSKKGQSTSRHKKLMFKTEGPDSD
Procedure, shortened: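 First, HCT116 reporter cells settle for 5 h at 37C. Next, DMSO compound solutions are pinned in (217-fold dilution) and left 16 h. Finally, CCF4-AM substrate is loaded 2 h at room temperature and the 460/530 nm ratio read.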

[3] = molecular target: Cellular tumor antigen p53 (Homo sapiens) (UniProt P04637); assay: TOX21_p53_BLA_p3_ratio: Tox21 HCT-116 p53 Agonism Beta-lactamase Assay, Ratio, Phase 3 (AID 2283596)
Procedure, shortened: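 Cells were seeded at 4000/well, rested 5 h at 37C, then dosed with DMSO compound solutions (217-fold dilution) for 16 h. CCF4-AM substrate was loaded for 2 h at room temperature, and the 460/530 nm emission ratio was fitted for gain of signal versus DMSO.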

[4] = TOX21_p53_BLA_p5_viability: Viability Assessment in the Tox21 HCT-116 p53 Agonism Beta-lactamase Assay, Phase 5 (AID 2283600)
Procedure, shortened: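 Decreased CellTiter-Glo luminescence denotes lost viability. Exposure: 16 h at 37C, 5% CO2, with compounds from DMSO stocks diluted 217-fold in wells of 4000 cells.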

[5] = TOX21_p53_BLA_p4_viability: Viability Assessment in the Tox21 HCT-116 p53 Agonism Beta-lactamase Assay, Phase 4 (AID 2283597);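 note: hits lower the luminescence signal meaning cytotoxicity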
Procedure, shortened: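 4000 HCT116 cells per well; 5 h attachment; compounds from DMSO, 217-fold dilution; 16 h at 37C. Then CCF4-AM, 2 h RT, followed by CellTiter-Glo, 30 min RT, luminescence. Decrease = cytotoxicity.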

[6] = molecular target: Cellular tumor antigen p53 (Homo sapiens) (UniProt P04637); assay: TOX21_p53_BLA_p5_ratio: Tox21 HCT-116 p53 Agonism Beta-lactamase Assay, Ratio, Phase 5 (AID 2283599)
Procedure, shortened: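 HCT-116 cells carrying a p53-inducible beta-lactamase reporter were seeded at 4000 cells/well and dosed after 5 h with compound in DMSO (217-fold dilution). After 16 h at 37C, CCF4-AM substrate was added for 2 h, and the 460/530 nm emission ratio was scored as gain-of-signal versus DMSO.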

[7] = molecular target: Cellular tumor antigen p53 (Homo sapiens) (UniProt P04637); assay: TOX21_p53_BLA_p4_ratio: Tox21 HCT-116 p53 Agonism Beta-lactamase Assay, Ratio, Phase 4 (AID 2283601)
Procedure, shortened: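 HCT116 cells carrying an inducible beta-lactamase reporter were plated at 4000 cells/well, rested 5 h, then exposed to compounds in DMSO (217-fold dilution) for 16 h at 37C. CCF4-AM substrate was loaded 2 h at room temperature; 460/530 nm emission ratio scored gain-of-signal versus DMSO.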

[8] = TOX21_p53_BLA_p3_viability: Viability Assessment in the Tox21 HCT-116 p53 Agonism Beta-lactamase Assay, Phase 3 (AID 2283593);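 note: cells exposed to compound for 16 h before reading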
Procedure, shortened: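 HCT-116 cells (4000/well) rested 5 h at 37C, then got DMSO compounds by pin tool (217-fold dilution) for 16 h at 37C, 5% CO2. After the bla read, CellTiter-Glo was added and luminescence read at 30 min, room temperature.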

[9] = CCTE_Harrill_HTTr_Viability_MCF7: CCTE's 6-hour Cell Viability Assessment for the High-Throughput Transcriptomics (HTTr) Platform, in MCF-7 cells cultured in DMEM + 10% fetal bovine serum, Harrill Lab (AID 2284010; active = hit-call score of the fitted dose curve at least 0.9, where 1 is the maximum; inactive = score below 0.9)
Procedure, shortened: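 PI exclusion, high-content imaging; 8-pt dilution series, 6 h exposure; bidirectional fit vs DMSO (neg. ctrl/baseline); gain of signal = loss of membrane integrity.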

[10] = CCTE_Harrill_HTTr_Apoptosis_MCF7: CCTE's 6-hour Apoptosis Assessment for the High-Throughput Transcriptomics (HTTr) Platform, in MCF-7 cells cultured in DMEM + 10% fetal bovine serum, Harrill Lab (AID 2284011; active = hit-call score of the fitted dose curve at least 0.9, where 1 is the maximum; inactive = score below 0.9)
Procedure, shortened: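 MCF-7 cells in DMEM + 10% FBS exposed 6 h to chemicals over an eight-point dilution series. Caspase-3/7 activation imaged by high-content CellEvent Green staining; fitted bidirectionally versus DMSO.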

[11] = CCTE_Harrill_HTTr_CellCount_MCF7: CCTE's Cell Proliferation Assessment for the High-Throughput Transcriptomics (HTTr) Platform, Harrill Lab (AID 2284012);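 note: count of Hoechst-stained nuclei per well by high-content imaging in MCF-7 cells; cells exposed to compound for six hours; intended direction is loss of nuclei count meaning fewer cells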
Procedure, shortened: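 Readout: Hoechst nuclear count by high-content imaging. MCF-7, 8-point dilution series, 6 h exposure. Bidirectional fit vs DMSO baseline.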

Measured: AC50

CCC1(c2ccccc2)C(=O)NC(=O)N(C)C1=O (centres undefined)
inactive: [1] | [2] | [3] | [4]

CC1=C2[C@H]3OC(=O)[C@@H](C)[C@@H]3CC[C@@]2(C)C=CC1=O
inactive: [1] | [2] | [5] | [6] | [4] | [7]

CCc1cc(OC)c(C[C@@H](C)N)cc1OC
inactive: [1] | [2] | [5] | [6] | [7]

COC(=O)C(Br)CBr (centres undefined)
inactive: [1] | [2] | [6] | [7]
active: [3] 48 µM

CNC(=O)NC(O)C(Cl)(Cl)Cl (centres undefined)
inactive: [1] | [2] | [5] | [4] | [7]

COc1ccc2c(C(=O)c3ccc(Cl)cc3)c(C)n(CC(=O)O)c2c1
inactive: [1] | [2] | [5] | [6] | [4] | [7]

O=[N+]([O-])CCO
inactive: [1] | [2] | [5] | [4] | [7]

CN1CCC(O)(c2ccc(F)cc2)C(C(=O)c2ccc(F)cc2)C1 (centres undefined)
inactive: [1] | [2] | [6]

C=CCC1([C@@H](C)CCC)C(=O)NC(=O)NC1=O
inactive: [1] | [2] | [5] | [6] | [4]

COc1cc(CCN)cc(OC)c1OC
inactive: [1] | [2] | [6] | [4]

CCSC(=O)Cl
inactive: [1] | [2] | [5] | [6] | [4] | [7]

C=CC(C)=O
inactive: [1] | [8] | [3] | [5] | [6] | [4] | [7]

ClCC1CO1 (centres undefined)
inactive: [1] | [2] | [6] | [4] | [7]

CC(C)c1ccc(NC(=O)N(C)C)cc1
inactive: [1] | [8] | [3] | [5] | [6] | [4] | [7]

S=C=NCCc1ccccc1
inactive: [1] | [8] | [6]
active: [3] 59.3 µM

Cc1nnc2n1-c1sc(CCC(=O)N3CCOCC3)cc1C(c1ccccc1Cl)=NC2
inactive: [1] | [8] | [3] | [5] | [6] | [4]

Nc1ccc(Cc2ccc(N)c(Cl)c2)cc1Cl
inactive: [1] | [5] | [6] | [4] | [7]
active: [8] 77.1 µM | [3] 71.5 µM

COC1CC(=C(c2cccs2)c2cccs2)C[N+](C)(C)C1 (centres undefined)
inactive: [1] | [2] | [6] | [4]

CNC(C)Cc1ccccc1OC (centres undefined)
inactive: [1] | [8] | [3] | [5] | [4]

c1ccc(C2(N3CCCC3)CCCCC2)cc1
active: [8] 33.1 µM | [3] 43.9 µM
inactive: [1] | [5] | [6] | [4]

Clc1ccc(C2(Cn3cncn3)OCCO2)c(Cl)c1
inactive: [1] | [2] | [6] | [4] | [7]

CCC(C(N)=O)N1CCCC1=O (centres undefined)
inactive: [1] | [2] | [6] | [4] | [7]

ClCc1ccccc1
inactive: [1] | [8] | [3] | [5] | [6] | [4]

N#CCc1ccccc1
inactive: [1] | [8] | [3] | [5] | [6] | [4] | [7]

CC1(C)C(/C=C(\Cl)C(F)(F)F)C1C(=O)OC(C#N)c1cccc(Oc2ccccc2)c1 (centres undefined)
inactive: [1] | [8] | [3] | [5] | [7]

C1CN(P2(N3CC3)=NP(N3CC3)(N3CC3)=NP(N3CC3)(N3CC3)=N2)CCO1 (centres undefined)
active: [3] 23 µM
inactive: [1] | [8] | [5] | [6] | [4] | [7]

CCCCNCC(O)c1ccc(O)cc1 (centres undefined)
inactive: [1] | [2] | [6] | [4] | [7]

O=[N+]([O-])c1cc(I)c(O)c(I)c1
active: [1] 7.77 µM | [8] 5.69 µM | [3] 2.65 µM | [5] 11.3 µM | [6] 24.2 µM | [4] 11 µM | [7] 18 µM

CCCCc1c(C)nc(NCC)[nH]c1=O
inactive: [1] | [8] | [3] | [5] | [6] | [4] | [9] | [10] | [11]

CC(=O)C(Cl)Cl
inactive: [1] | [8] | [3] | [5] | [6] | [4] | [7]

CSCCCN=C=S
inactive: [1] | [8] | [6] | [4]
active: [3] 20.9 µM

OCCSSCCO
inactive: [1] | [2] | [6] | [7] | [9] | [10]
